High-throughput results from PubChem.
KDM5B inhibitor – inhibitors of human KDM5B histone demethylase; KDM5B demethylase, FDH-coupled NADH fluorescence (FDH is formaldehyde dehydrogenase); Q9UGL1; Potency, µM (titrated, usually from 57.7 µM), hits mostly inhibitors; actives 2.6% (n = 220,000); active means well fitted inhibition curve with a large enough effect; further: 0% is about no effect; nearly all actives have a fitted effect of over 70% in size
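Here, H3K4me3 peptide (12.5 µM in substrate mix) is demethylated by KDM5BΔAP, 200 nM final, after 10 min compound exposure. Formaldehyde product is coupled through FDH (0.25 U/mL in mix) to NADH fluorescence; 30-min ΔRFU feeds dose-response curves.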
* hit, by the source's call; i = inactive. The entries come from a sample that favours hits as a whole. Potency means the concentration at half of the fitted maximal effect.

SMILES | KDM5B inhibitor
Cc1ccc(C(=O)NCc2nnnn2-c2ccc(C)c(C)c2)cc1 | i
CC(=O)N1CCN(c2oc(/C=C/c3ccc(Cl)cc3)nc2C#N)CC1 | i
Cc1ccccc1C(=O)N1CCc2nc(-c3ccccc3)nc(-c3ccc(Cl)cc3)c2C1 | i
COCCNC(=O)c1nc2c(o1)CCN(Cc1ccc(OC)cc1)CC2 | i
CC(C)n1c(N2CCCCC2)nc2c1c(=O)n(C)c(=O)n2C | i
CC(C)CC(=O)NC(NC(=O)CC(C)C)c1ccccc1 | i
O=C(CSc1c2c(nc3ccc(Cl)cc13)CCCC2)NCc1cccs1 | i
Clc1ccccc1-c1noc(-c2cccc(Br)c2)n1 | i
COc1ccc(F)cc1-c1cccc(C=O)c1 | i
O=C(/C=C/c1ccc(OC(F)(F)F)cc1)N1CCCC1 | i
O=C(NC1CCCCCC1)c1cc(Cl)nc(Cl)c1 | i
Cc1ccc(NC(=O)CCOc2cc(C)ccc2C)c(Br)c1 | i
COc1ccc(-c2cc3c(cn2)CN(Cc2ccccc2)CCN3)cc1OC | 31.6µM*
CCCCOc1cccc(N)c1 | i
CC1(C(=O)NCc2cccnc2)COCc2cnc(Nc3ccccc3)nc21 (centres undefined) | i
O=C(/C=C/c1ccccn1)Nc1cccc(OC2CCCC2)c1 | i
CN(C)c1nc2c(c(=O)[nH]1)CCN(Cc1ccc(F)cc1F)CC2 | i
CC1(C)CC(Nc2nccc(-c3cnn(-c4ccccc4)c3)n2)CC(C)(C)N1 | 28.2µM*
CCOc1ccc(/C=C/C(=O)Nc2cccc3cccnc23)cc1OC | i
CN(c1cc(=O)c2ccnc(-c3cccc(C(F)(F)F)c3)c2o1)C1CCOCC1 | 28.2µM*
CCc1csc(CNC(=O)c2ccc(N3CCSCC3)nc2)n1 | i
COc1cc(CNc2nc(-c3c(C)noc3C)cc3cc(CN(C)C)oc23)cc(OC)c1 | i
CCOc1ccc(/C=C/C(=O)c2ccc(Br)cc2)cc1OC | i
O=C(c1cccc(Br)c1)N(Cc1ccc2cc[nH]c2c1)C1CC1 | i
O=C1CCCCN1Cc1nc(C2CCOC2)no1 (centres undefined) | i
SMILES | KDM5B inhibitor
Cc1nc(NC(=O)C2c3ccccc3C(=O)N(C3CCCC3)C23CCCC3)sc1C (centres undefined) | 22.4µM*
O=C(Nc1ccccc1)N1CCc2c(c3ccccc3n2CC2CC2)C1 | 31.6µM*
Brc1ccc(C2=NOC(c3ccc(Br)cc3)C2)cc1 (centres undefined) | i
Cc1ccc(CC(=O)NC2CCCCC2C)cc1 (centres undefined) | i
CCCCCNC(=O)COC(=O)c1cc2c(C)cc(C)cc2[nH]1 | i
CSc1ccc(NC(=O)c2ccc3c(c2)OCC(=O)N3)cc1 | i
COc1cc(F)ccc1-c1cn(C)c(=O)n2cc(CN3CCOCC3)nc12 | i
O=C(COC(=O)c1ccc2c(c1)NC(=O)CS2)NCc1cccs1 | i
COC(=O)c1occc1/C=C/C(=O)c1ccc(C#N)cc1 | i
CC(C)C(C(=O)Nc1nc2ccc(S(C)(=O)=O)cc2s1)c1ccc(Cl)cc1 (centres undefined) | i
Cn1c(CNC(=O)c2ccc3nccn3c2)nc2cc(C(F)(F)F)ccc21 | 20µM*
Cc1ccccc1-c1cccc(CCOc2cnc3c(ccn3CC(=O)O)c2)c1 | 39.8µM*
O=C(NCc1ccccc1)c1nc2c(o1)CCN(Cc1ccc(F)cc1)CC2 | i
Clc1ccc(-c2nnc([C@H]3CCN(C4CCCCC4)C3)o2)cc1 | 25.1µM*
C=C(C)CN1CCN(c2nc3c(c(=O)[nH]c(=O)n3C)n2Cc2ccccc2F)CC1 | i
CCCCCCC#CC#Cc1cccc(C(=O)O)c1 | i
Cn1ccc2c(C(=O)NCC3CCC(=O)N3)nc(-c3ccccc3)cc21 (centres undefined) | i
S=C(Nc1ccc(Cl)cc1)NC1CC1 | i
Cc1cccc(NC(=O)C2CCCN2c2ncnc3ccccc23)c1C (centres undefined) | i
O=C1N[C@H](CC(=O)N2CCN(c3ccc(C(F)(F)F)cn3)CC2)C(=O)Nc2ccccc21 | 22.4µM*
Cc1ccc(NC(=O)CSc2nc3nc(N4CCCCC4)sc3c(=O)n2C)cc1 | i
C=CCn1c(Oc2cccc(C(F)(F)F)c2)nc2c1c(=O)n(C)c(=O)n2C | i
Cn1cc(CC(=O)NCc2ccc(C(N)=O)cc2)c2ccccc21 | i
O=C(Nc1ccc(Cl)c(C(F)(F)F)c1)c1nn(-c2cccc(Cl)c2)ccc1=O | i
O=C(Nc1ccc(Cl)cc1Cl)c1ccnc2[nH]ccc12 | i
CC(Sc1nc(C(F)(F)F)nc2ccccc12)C(=O)Nc1ccc(F)cc1 (centres undefined) | i
